An excerpt weighted towards active compounds, which were near 2.2% of everything screened.
SUMO Mot1 rescue = yeast Mot1-301 growth rescue at high temperature, primary screen, SUMOylation pathway inhibitor project, S. cerevisiae, ATP luminescence, 38.5C; S. cerevisiae Mot1-301 growth rescue; percent above DMSO median, 100 means doubled; growth rescue, % at 18.8 µM; hit rate 1% among 320,000; AID 2716, 2010;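 active = every valid replicate shows activation above 250% relative to neutral control wells; inactive = the rest, any valid replicate at or below 250%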;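 also: OY570 slx delta 5 strain wells were the positive control but not used for scaling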
JMJD2C inh = inhibitors of GASC-1 histone demethylase, primary screen, biochemical, fluorescence, DELFIA europium. AID 2099, 2009. inhibition, % at 2.35 µM. hit rate 0.069% among 330,000. GST-JMJD2C(1-420) H3K9me3 demethylation;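 active = more than half of a compound's replicate wells show inhibition beyond 50%, single wells judged on their own value; inconclusive = some, but no more than half, of replicates pass 50% inhibition; inactive = no replicate passes 50% inhibition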;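 also: signal counts dimethyl H3K9 product captured on neutravidin plate; 0% = median of DMSO wells and 100% = 0.3 times that DMSO median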
HDAC3 inh = HDAC3 deacetylase inhibitors, primary screen, biochemical, fluorescence, cell-free homogeneous. inhibition, % at 8.3 µM. hit rate 0.15% among 320,000. recombinant HDAC3, fluorogenic peptide/trypsin coupled. Histone deacetylase 3 (Homo sapiens), O15379. AID 2718, 2010; in the data active = inhibition above about 26%, passing the limit was not always enough; inconclusive = no clear call, values can overlap the other calls
PvdQ acylase = P. aeruginosa PvdQ acylase inhibitors, primary screen, biochemical, fluorescence, plate reader and imaging, single point. purified PvdQ acylase. inhibition, % at 10 µM. hit rate 0.063% among 340,000. AID 488965, 2010; in the data active = inhibition above about 30%, passing the limit was not always enough; inconclusive = no clear call, values can overlap the other calls;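 also: 0% = vehicle neutral wells and 100% = reference inhibitor wells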
p-CIP stab down = p/CIP-EGFP fusion destabilizers, primary screen, fluorescence, F442A cells. Q05BA5. 16 h. decrease of EGFP signal, % at 10 µM. hit rate 0.01% among 290,000. AID 1984, 2009;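 active = EGFP signal decrease of at least 30% at 10 µM or well 3 SD below plate mean, unless failing retest; inactive = the rest, including hits failing retest or dose response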
Target sequence (Q05BA5 1-1403): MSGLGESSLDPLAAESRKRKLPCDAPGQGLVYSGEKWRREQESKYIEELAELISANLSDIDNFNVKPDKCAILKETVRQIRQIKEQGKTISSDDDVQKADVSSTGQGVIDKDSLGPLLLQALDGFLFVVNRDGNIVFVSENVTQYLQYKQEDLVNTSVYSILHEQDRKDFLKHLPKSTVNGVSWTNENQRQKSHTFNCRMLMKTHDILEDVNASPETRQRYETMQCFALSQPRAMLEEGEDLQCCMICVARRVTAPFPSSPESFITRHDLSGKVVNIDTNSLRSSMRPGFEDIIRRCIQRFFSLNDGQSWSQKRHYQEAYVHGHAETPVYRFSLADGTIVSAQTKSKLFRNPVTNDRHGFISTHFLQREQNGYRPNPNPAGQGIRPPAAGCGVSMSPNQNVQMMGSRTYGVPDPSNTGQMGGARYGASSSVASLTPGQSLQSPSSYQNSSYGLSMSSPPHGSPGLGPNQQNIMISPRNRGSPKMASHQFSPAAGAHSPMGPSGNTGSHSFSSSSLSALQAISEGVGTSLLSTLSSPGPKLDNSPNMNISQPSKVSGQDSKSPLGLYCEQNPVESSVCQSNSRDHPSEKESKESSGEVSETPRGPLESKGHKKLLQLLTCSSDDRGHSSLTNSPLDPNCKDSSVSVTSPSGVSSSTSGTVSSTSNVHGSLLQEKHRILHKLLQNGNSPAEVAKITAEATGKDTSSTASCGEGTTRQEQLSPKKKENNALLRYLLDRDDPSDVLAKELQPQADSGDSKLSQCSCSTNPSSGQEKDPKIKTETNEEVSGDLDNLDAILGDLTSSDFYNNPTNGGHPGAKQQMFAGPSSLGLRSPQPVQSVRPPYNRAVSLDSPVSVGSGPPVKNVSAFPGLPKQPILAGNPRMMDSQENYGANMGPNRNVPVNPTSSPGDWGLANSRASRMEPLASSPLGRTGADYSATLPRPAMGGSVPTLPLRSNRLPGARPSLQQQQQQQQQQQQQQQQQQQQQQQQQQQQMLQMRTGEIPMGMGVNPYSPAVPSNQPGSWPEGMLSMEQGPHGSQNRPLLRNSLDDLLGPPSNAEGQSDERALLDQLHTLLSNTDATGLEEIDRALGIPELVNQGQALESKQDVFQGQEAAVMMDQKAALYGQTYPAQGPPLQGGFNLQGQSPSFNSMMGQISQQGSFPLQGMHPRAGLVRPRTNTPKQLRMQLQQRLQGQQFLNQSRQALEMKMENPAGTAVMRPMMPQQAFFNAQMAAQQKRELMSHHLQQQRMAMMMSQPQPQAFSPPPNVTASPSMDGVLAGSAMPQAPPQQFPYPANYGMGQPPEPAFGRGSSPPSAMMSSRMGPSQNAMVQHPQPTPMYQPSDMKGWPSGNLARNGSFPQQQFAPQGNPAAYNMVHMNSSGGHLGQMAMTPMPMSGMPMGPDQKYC
PHOSPHO1 block = PubChem AID 1565; Phosphoethanolamine/phosphocholine phosphatase (Homo sapiens), Q8TCT1; recombinant PHOSPHO1, absorbance phosphatase assay; inhibition, % at 13.3 µM; hit rate 1.1% among 290,000; in the data active = inhibition above about 60%
Mot1 SUMO dose = growth restoration of Mot1-301 yeast on galactose, dose response, SUMO pathway inhibitor project, whole organism, S. cerevisiae, ATP luminescence, cherry-picked samples; shares compounds with SUMO Mot1 rescue; S. cerevisiae Mot1-301 galactose growth, 24 h; -100 = growth of slx-deleted rescue strain; growth activity, percent, % at 42 µM; 2,300 tested, under 10 active;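 active = Signal drops as the depositor expects, and the fitted half-maximal dose is no more than ten times the top valid tested dose; inconclusive = Poor fit, or a flat curve whose signal drops by 30% to 70%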;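 also: more negative values mean stronger growth rescue toward the control strain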
* marks the source's active call; other numbers are inactive results; ? = inconclusive; . = no result shown; + = active, no number; [ ] = another dose, or the depositor's remark.

SMILES | SUMO Mot1 rescue | JMJD2C inh | HDAC3 inh | PvdQ acylase | p-CIP stab down | PHOSPHO1 block | Mot1 SUMO dose
CC(NC(=O)C1CCCCC1)C(=O)NC1=NCCS1 (stereo not drawn) | 566* | -2 | -4 | -6 | 2 | 0 | 0
CSc1nc2ccc(Cl)cc2[nH]1 | 0 | -3 | -1 | -10 | -9 | -23 | .
CC(C)(C)c1ccc(CN(Cc2ccccc2)C(c2ccccn2)c2nnnn2C(C)(C)C)cc1 (stereo not drawn) | 505* | -4 | 2 | -5 | -6 | -1 | 0
O=C(CSc1ncccc1-c1nc2ccccc2[nH]1)NC1CC1 | -1 | -3 | 2 | -16 | 3 | 13 | .
O=C(Cc1c(F)cccc1Cl)N1CCN(S(=O)(=O)c2cccs2)CC1 | -6 | 4 | -2 | 9 | . | . | .
Cc1cc(F)ccc1NS(=O)(=O)c1c(C(=O)N2CCOCC2)c(C)n(C)c1C | 22 | -1 | -4 | -16 | -16 | -2 | .
Cc1cc(C)n2c(SCC(C)C)nnc2n1 | 770* | -7 | 7 | -12 | -2 | 45 | -1
CC(C)(C)C(=O)C(Cl)C(=O)Nc1ccccc1 (stereo not drawn) | 604* | 9 | -4 | -1 | -16 | 35 | -4
CCCn1nc(C(=O)NNC(=O)c2cc(S(=O)(=O)NC)ccc2Br)c2ccccc2c1=O | 549* | 3 | -1 | 0 | . | . | -1
COC(C(=O)Nc1ccnn1C1CCN(Cc2cnn(C)c2)CC1)c1ccccc1 (stereo not drawn) | 497* | -17 | -3 | -2 | -1 | -29 | 0
COC(=O)CSc1ccc(S(=O)(=O)N2CCCCCC2)cc1[N+](=O)[O-] | 520* | 21 | 1 | 2 | 9 | 18 | 1
COc1ccc(NC(=O)CCC(=O)c2ccc(F)cc2)cc1 | . | . | . | -13 | . | . | .
COc1ccccc1C(=O)ON=C1c2ccccc2-c2ccccc21 | -21 | -12 | 7 | 1 | -17 | -28 | .
CC(=O)N(C(C)=O)c1c(C#N)c(C)n(-c2ccccc2)c1C(=O)c1ccccc1 | + | 11 | 14 | -15 | 0 | 10 | -1
CCOc1ccc(CN(C)C(C)C(=O)NCc2ccccc2)cc1 (stereo not drawn) | 401* | . | 3 | -12 | -5 | 20 | 0
Nc1cccc2c1C(=O)N(c1ccccc1)C2=O | 668* | 14 | 2 | -18 | . | . | 0
CCOC(=O)C1CCN(CC(O)COc2ccc(C(C)(C)CC)cc2)CC1 (stereo not drawn) | 63 | 1 | 18 | 0 | 6 | 2 | .
CCn1c(SCC(=O)Nc2nc(-c3ccccc3)cs2)nnc1-c1ccccc1 | 570* | -1 | -4 | 10 | -5 | 23 | 1
CN(C)c1ccc(NC(=O)c2sc(SCC(=O)Nc3ccc(Br)cc3)nc2N)cc1 | -6 | 14 | 3 | 0 | -10 | -32 | .
CCc1cc2c(=O)c(-c3nc4ccccc4n3C)c(C)oc2c(CN2CCOCC2)c1O | 520* | 23 | -5 | 7 | -5 | -11 | -1
Cc1cccc(C)c1NS(=O)(=O)c1ccc(OCCNS(C)(=O)=O)cc1 | 655* | 5 | 3 | 1 | 1 | -13 | 0
O=S(=O)(NCC1CCCO1)c1cc(Cl)ccc1Br (stereo not drawn) | 467* | 2 | 5 | 1 | 4 | 33 | 1
O=C(Nc1cc(Cl)ccc1Oc1ccccc1)C1=COCCO1 | 12 | 6 | 1 | -10 | . | . | .
COc1ccccc1-c1nnc(SCC(=O)NC2CCS(=O)(=O)C2)n1N (stereo not drawn) | + | 6 | -4 | -6 | -7 | -20 | 0
O=C(Nc1ccc(Br)cc1)C1CCCN(C2=NS(=O)(=O)c3ccccc32)C1 (stereo not drawn) | 4 | -2 | 1 | 5 | . | . | .
SMILES | SUMO Mot1 rescue | JMJD2C inh | HDAC3 inh | PvdQ acylase | p-CIP stab down | PHOSPHO1 block | Mot1 SUMO dose
CCOCCCNC(=O)c1cc(Cl)c(NC(=O)C2=C(C)OCCS2)cc1OC | 3 | 4 | 5 | -13 | -4 | 42 | .
CCOC(=O)N1CCC(NS(=O)(=O)c2ccc(C)c(Cl)c2)CC1 | 559* | 6 | -2 | 8 | -6 | 25 | 0
CC(=O)N[C@@H](Cc1c[nH]c2ccccc12)C(=O)NC1CC1 | 88 | -15 | 1 | -3 | -4 | 20 | .
O=C(COC(=O)C1=NN(c2ccccc2)C(=O)CC1)Nc1ccc([N+](=O)[O-])cc1C(F)(F)F | -11 | . | 2 | -18 | . | . | .
O=C(COC(=O)[C@@H]1CC(O)CN1S(=O)(=O)c1ccccc1[N+](=O)[O-])Nc1ccc2ccccc2c1 (stereo partly drawn) | 495* | -19 | 6 | -2 | 2 | 16 | 0
CCCN1C2CCCC1CC(NC(=O)c1ccc(Br)cc1)C2 (stereo not drawn) | -17 | -6 | -4 | -8 | -2 | 4 | .
CCOC(=O)C1=C(N)c2ccccc2CC1C1CCCC1 (stereo not drawn) | 552* | -8 | 11 | -3 | -1 | 11 | 0
CC(C)CCNC(=O)CN(C(=O)CCC(=O)Nc1nccs1)c1ccc2c(c1)OCCO2 | 240 | 13 | 5 | 6 | -11 | 8 | .
Oc1[nH]c2ccccc2c1N=NC(=S)N1CCOCC1 | 1 | -3 | -1 | 2 | -1 | 42 | .
O=CNCCCc1nc2ccccc2n1CCc1ccccc1 | + | 8 | -3 | -9 | -1 | 32 | 0
O=C(Nc1ccccc1)N1CCN(CCc2ccccc2)CC1 | 392* | 5 | 5 | 1 | -11 | 21 | -1
COc1ccc2c(c1)OC[C@H]1[C@H]2N2C(=O)c3cc(OC)c(OC)cc3NC(=O)[C@@]2(C)[C@H]1c1ccccc1 | 485* | 3 | 14 | -9 | . | . | -1
Cc1ccc(Sc2ncnc3onc(C)c23)cc1 | -20 | -4 | -1 | -11 | 2 | 4 | .
NC(=O)C1CCN(Cc2nc3cc(Cl)ccc3c(=O)[nH]2)CC1 | 11 | -17 | 2 | -3 | -1 | 18 | .
Oc1c(Br)cc(/C=N/n2c(-c3ccccc3)n[nH]c2=S)c(Br)c1O | 176 | 14 | -2 | . | -12 | -28 | .
Cc1cc(C)cc(C(=O)n2cnnc2N)c1 | -1 | 4 | ? | -10 | -4 | 0 | .
CCS(=O)c1ccccc1C(=O)O (stereo not drawn) | 392* | 1 | 12 | -5 | -14 | -16 | 0
CCNC(=O)COc1ccc(S(=O)(=O)Nc2ccccc2)cc1 | 798* | 12 | 4 | -13 | -5 | 14 | 0[21 µM]
O=C1OC(/C(=C\Nc2ccc(F)cc2F)[N+](=O)[O-])c2ccccc21 (stereo not drawn) | 304* | -1 | 5 | -2 | -17 | 41 | .
COc1ccc(S(=O)(=O)N2CCN(C(=S)Nc3ccc(S(N)(=O)=O)cc3)CC2)cc1 | -15 | 5 | 0 | -4 | 5 | 23 | .

Bioassay records (PubChem BioAssay)
